Measured values from PubChem BioAssay.

Test: small-molecule microarray binders of probe aLefty2, primary screen, biochemical, biotinylated probe, 635/667 nm fluorescence (AID 1094);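 note: score merges spot fluorescence near 667 nm with spot signal-to-noise ratio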
Details: higher = more signal
`O=C1c2ccccc2[C@](Cc2ccccc2I)(C(=O)NCC(F)(F)F)[C@H](c2ccc(CO)cc2)N1Cc1ccccc1Cl` gave a composite z-score of -0.0283.
With `CCCC=C(CCC)[C@@H](NC(=O)c1cccs1)c1ccc(C(F)(F)F)cc1` the composite z-score was 0.291.
In the case of `CCCCN1CC=CC23O[C@@H]4C=CCCOC(=O)C4[C@H]2C(=O)N(CCCCCCO)[C@@H]3C1=O` (stereo partly specified), the composite z-score is reported as -0.462.
`CCCCCN1CC=CC23O[C@@H]4C=CCCOC(=O)C4[C@H]2C(=O)N(CCCCCO)[C@@H]3C1=O` (stereo partly specified) showed a composite z-score of -0.0288.
Compound `O=C(NC1CC1)[C@@H]1c2ccccc2C(=O)N(Cc2ccccc2Cl)[C@H]1c1ccc(CO)cc1` has a composite z-score of 0.161.
`COCCOC(=O)N1C(=O)[C@@]2(c3cc(C#CCC(C(=O)OC)C(=O)OC)ccc31)[C@H](C(=O)N1CCN(c3ncccn3)CC1)[C@H]1C(=O)O[C@H](c3ccccc3)[C@H](c3ccccc3)N1[C@@H]2c1ccccc1OCCO` showed a composite z-score of -0.0726.
Work on `CCCC[C@H]1OB(O)C[C@H]2C1=C(COC)Cn1c(=O)n(-c3ccccc3)c(=O)n12` yielded a composite z-score of -0.208.
For `Oc1ccc2cc[n+](Cc3sc4ccccc4c3Cl)cc2c1`, the composite z-score was 0.217.
Compound `C=C[C@H](OC)[C@@H](OC(=O)Nc1ccc(OC)cc1)c1ccc(O)c(F)c1` has a composite z-score of -0.21.
With `O=C1C2C=CC(C(O)c3cc(C(F)(F)F)cc(C(F)(F)F)c3)N(n3cnnc3)C2C(=O)N1Cc1ccccc1` (stereo unspecified) the composite z-score was -0.191.
`CCC(CC)C(O)C1C=CC2C(=O)NC(=O)C2N1Nc1ccc(Cl)cc1Cl` (stereo unspecified) gave a composite z-score of -0.0306.
With `COc1cc(C(O)C2C=CC3C(=O)NC(=O)C3N2Nc2ccccn2)cc(OC)c1OC` (stereo unspecified) the composite z-score was 0.0624.
Work on `CC(C)C(CO)N1C(=O)[C@@H]2C3C(=O)OCCC/C=C\[C@H]3OC23C=CCN(CCN2CCOCC2)C(=O)[C@@H]13` (stereo partly specified) yielded a composite z-score of -0.245.
Compound `C=CCN1C(=O)[C@@]2(CC=C)N=C(c3ccc(OCCCO)cc3)O[C@H]2c2ccccc21` has a composite z-score of 0.357.
Compound `COC(=O)[C@@]1(Cc2ccccc2)N=C(c2ccc(OCCCO)cc2)O[C@H]1c1ccccc1` has a composite z-score of 0.116.
`C=C(COC)/C(=C/C[C@@H](OC(=O)c1ccncc1)c1ccc(CO)o1)c1cc(C(=O)OC)ccc1OC` showed a composite z-score of -0.178.
Compound `CN(C)CCCC[C@@H]1NC(=O)[C@H]2C[C@@H](C(=O)NCCCCCCN)[C@@H](c3ccc(O)cc3)N2C1=O` has a composite z-score of 1.14.
Work on `CO[C@H]1O[C@H](CO)[C@@H](OC(=O)Nc2ccc(Oc3ccccc3)cc2)[C@H](OC(=O)Nc2ccc3c(c2)OCO3)[C@H]1OC(=O)Nc1ccc2c(c1)OCO2` yielded a composite z-score of 0.25.
`Cc1ccc(S[C@]2(C(=O)NC3CC3)CC(=O)N(Cc3ccccc3)[C@@H]2c2ccc(CO)cc2I)cc1` gave a composite z-score of -0.012.
In the case of `CCCC#C[Si](O[C@H](CC)c1cn(Cc2cccc(Cl)c2)nn1)(C(C)C)C(C)C`, the composite z-score is reported as -0.0068.
In the case of `COCC(=C=CC[C@@H](O)c1cccc(OCCO)c1)C[C@@H](O)c1ccccn1`, the composite z-score is reported as -0.193.
With `CC(C)C[C@@H]1NC(=O)[C@H](C(C)C)NC(=O)[C@@]23C(=O)N[C@@H](Cc4ccccc4)C2[C@H](C)[C@@]2(C)O[C@H]2C3/C=C/CC/C=C/CNC1=O` (stereo partly specified) the composite z-score was -0.0346.
Compound `[N-]=[N+]=Nc1ccccc1[C@@H]1OC(c2ccc(OCCCO)cc2)=N[C@]1(Cc1ccccc1)C(=O)N1CCOCC1` has a composite z-score of 0.225.
`COc1ccc([Si](C)(C)[C@H]2[C@H](CCO)O[C@@]3(C(=O)N(Cc4ccc(N(C=O)c5ccccc5)cc4)c4ccccc43)[C@@H]2C)cc1` gave a composite z-score of -0.107.
`CC(C)=CCCC(C)=CC(O)C1C=CC2C(=O)N(C)C(=O)C2N1Nc1ccccc1` (stereo unspecified) gave a composite z-score of 0.245.
Work on `COc1cc(NN2C(C(O)c3ccco3)C=CC3C(=O)N(c4ccccc4)C(=O)C32)cc(OC)c1OC` (stereo unspecified) yielded a composite z-score of -0.2.
In the case of `C=CC[C@@]1(C(=O)NCCN2CCOCC2)N=C(c2ccc(OCCCO)cc2)O[C@@H]1c1ccccc1N=[N+]=[N-]`, the composite z-score is reported as 0.293.
`COC(=O)[C@@]1(Cc2ccccc2)[C@H]2c3cc(C(=O)N4CCCC4)n(Cc4ccc(S(C)(=O)=O)cc4)c3C[C@H]2CN1C(=O)c1ccccc1` gave a composite z-score of 0.0495.
Work on `C=CCNC(=O)[C@@H]1[C@H]2C(=O)O[C@H](c3ccccc3)[C@H](c3ccccc3)N2[C@H](c2ccc(O)cc2)[C@@]12C(=O)N(C(=O)OCCOC)c1ccc(C#CCNC(N)=O)cc12` yielded a composite z-score of 0.261.
For `CCOC(=O)C1=CC[C@@H](c2ccccc2)N(S(=O)(=O)c2ccc(C)cc2)[C@H]1c1ccccc1C`, the composite z-score was 0.066.
For `C=CCNC(=O)[C@@H]1[C@H]2C(=O)O[C@H](c3ccccc3)[C@H](c3ccccc3)N2[C@H](c2ccc(O)cc2)[C@@]12C(=O)Nc1ccc(C#CCNC(N)=O)cc12`, the composite z-score was -0.117.
